# From PubChem BioAssay AID686971 (National Center for Advancing Translational Sciences (NCATS), 2013)
# The campaign covered roughly 360,000 compounds. About 7,500 (2.1%) were called active. Not shown: some 8% with an inconclusive outcome. Calls follow the shape of the dose curve; as a rule, active = well fitted cell-killing curve with a large enough effect; inconclusive = small, poorly fitted or top-dose-only effect, or effect the other way, or another doubt; inactive = no such curve, though single readings can be large or run the other way. Shown is part of a subset that was picked to be rich in actives.
# Assay: qHTS for induction of synthetic lethality in tumor cells producing 2HG: qHTS for the HT-1080-IDH1KD cell line
# Conditions: HT-1080 IDH1 knockdown viability, ATP luminescence, 48 h; series mostly up to 46.1 µM; activity, negative = toxicity: at the top concentration
# From the text: Unbiased genomic sequencing for 22 glioma genomes found recurrent mutation of IDH1 on chromosome 2q33, a gene encoding the cytosolic isoform of IIDH1 associated with the tri-carboxylic acid cycle (TCA) that catalyzes the oxidative decarboxylation of isocitrate, yielding alpha-ketoglutarate and CO2 via NADP+ to NADPH conversion. Subsequent studies confirmed the recurrent IDH mutations in up to 70% of secondary gliomas and in 10% of AML cases. In addition, the somatic mutation of cancer-associated IDH1 is a point mutation resulting in various amino-acid substituents at Arginine132 (IDH1 R132), a key residue found in the enzyme's active site that when mutated, results in the loss-of-function in metabolizing isocitrate but confers a gain-of-function to produce the oncometabolite 2-hydroxyglutarate (2HG). This in effect defines IDH1 as an oncogene and provides an extraordinary opportunity to discover chemical probes against mutant IDH1 that may translate into much needed new therapies for glioma and AML patients.
# This assay aims to perform a synthetic-lethal screen for chemical probes specific for 2HG-producing tumor cells using matched paired cell lines (1) HT-1080-NT fibrosarcoma cell line that overproduces 2HG and (2) HT-1080-IDH1KD cell line which has IDH1 expression knocked-down. Desirable compounds are toxic to the NT fibrosarcoma cell line but not to the IDH1KD cell line. The data in this AID corresponds to the results of the qHTS against the HT-1080 IDH1KD cell line.
# [1] Dang L, Jin S, Su SM. IDH mutations in glioma and acute myeloid leukemia. Trends of Mol Med. 2010; 16(9): 387-97.
# [2] Dang L et al. Cancer-associated IDH1 mutations produce 2-hydroxyglutarate. Nature. 2010; 465(7300):966.
# Molecular Libraries Probe Production Centers Network [MLPCN]
# NIH Chemical Genomics Center [NCGC]
# Assay Submitter (PI): Lenny Dang Ph.D., Agios Pharmaceuticals
# Suspensions of trypsinized HT-1080-IDH1KD cells were dispensed into white, tissue culture-treated, solid 1536-well plates at 5uL/well (750 cells/well final concentration) in RPMI medium supplemented with 5% FBS. Plates were incubated at 37 degrees C for 2 hours, after which 23 nL of compounds or DMSO were delivered to each well using a pin tool. Plates were then incubated at 37 degrees C for an additional 48 hours. CellTiter-Glo viability reagent (Promega) was dispensed into wells (2.5uL/well) and incubated at room temperature for 10 minutes. The plates were measured on a PerkinElmer ViewLux plate reader for luminescent signal (clear filter, 1 sec exp.). DMSO-treated control wells and media-only (no cells) control wells were used to normalize %Activity of identified toxic compounds; DMSO-treated wells corresponded to 0%Activity (100% viability), while media-only controls were used to normalize 100%Activity (0% viability). To minimize variability between cell lines, both HT-1080-NT and HT-1080-IDH1KD lines were dispensed and treated with identical compound series in single batches.
# Concentration-response curves were fitted to the signals arising from the resulting luminescence. The concentration-effect curves were then classified based on curve quality (r2), response magnitude and degree of measured activity, and compounds were subsequently categorized based on their curve class.
# Potency is read from the fitted curve at half-maximal effect.
SMILES,"activity, negative = toxicity",Potency
Cc1cc(C)n2c(Nc3c(C)cccc3C)c(CCc3ccccc3)nc2n1,-3.88% (inactive),–
O=C(COc1ccc(Cl)cc1Cl)N/N=C/c1ccccn1,-20% (inactive),–
CCOC(=O)C(=Cc1ccccc1)C(=O)c1ccccc1,–,18.4 µM (active)
CC[C@@H]1CC2=C(C(=O)OC(C)(C)O2)[C@@H](CC)O1,-0.785% (inactive),–
Cc1ccc(S(=O)(=O)Nc2nc(N)n(-c3ccccc3)n2)cc1,20.1% (inactive),–
O=C(CSc1nnc(-c2ccccn2)n1-c1ccccc1)Nc1ccc2c(c1)OCO2,–,23.1 µM (active)
CCCC(=O)Nc1nc2ccc(NC(=O)c3c(F)c(F)c(OC)c(F)c3F)cc2s1,–,0.651 µM (active)
CCCCN1CC(COCc2ccccc2)OCCS1(=O)=O (stereo not given),8.5% (inactive),–
Cc1cc(C(=O)CCC(=O)NNC(=O)c2ccccc2O)c(C)s1,-1.01% (inactive),–
N#CCCN(C(=O)Nc1ccc(Cl)c(Cl)c1)C1CCCCC1,-16.4% (inactive),–
CCOc1ccc(NC(=O)CSc2nnc3c(n2)[nH]c2ccc(S(=O)(=O)N4CCOCC4)cc23)cc1,23.2% (inactive),–
COc1ccc(CNC(=O)Cc2ccc(-c3ccccc3)cc2)cc1OC,–,14.6 µM (active)
CCC(=O)NCc1cc(-c2nn(C)c(=O)c3ccccc23)ccc1OC,-4.19% (inactive),–
CCC(=O)Nc1ccc2nc(C)n(Cc3ccccc3Cl)c(=O)c2c1,0.259% (inactive),–
CNC(=O)C[C@H]1C(=O)N(Cc2ccccc2)C[C@@H]1CSC,4.17% (inactive),–
CCOC(=O)c1c(C(C#N)C#N)cc(C)nc1C,-2.16% (inactive),–
Cc1ccc(C(O)c2ncc(-c3ccccc3F)[nH]2)cc1F (stereo not given),-8.27% (inactive),–
COc1ccc(CCNC(=O)CN(c2ccccc2)S(=O)(=O)c2ccccc2)cc1,-17.4% (inactive),–
Cc1ccc(S(=O)(=O)N[C@H]2CCC[C@@H]2O)cc1,21.9% (inactive),–
CCOC(=O)c1c(C)[nH]c2c1-c1ccccc1C(=O)C2=O,–,2.91 µM (active)

SMILES,"activity, negative = toxicity",Potency
Fc1cccc(Cc2c(-c3cccc(Cl)c3)nc3ccc(Br)cn23)c1,-22.4% (inactive),–
Nc1ncnc2c1ncn2[C@@H]1O[C@H](C(=O)NS(=O)(=O)c2c(Cl)nc3sccn23)[C@@H](O)[C@H]1O,13.5% (inactive),–
O=C(COc1ccc(Br)cc1)OCC(=O)c1ccc[nH]1,-0.3% (inactive),–
CCOC(=O)[C@]12CCCC=C1N(CCC1=CCCCC1)C(=O)[C@H](CC(=O)N1CCCCC1)C2,-15.9% (inactive),–
COc1ccc(C2Nc3ccc(NC(=O)COC(C)=O)cc3C(=O)N2Cc2ccccc2)cc1COc1ccc(NC(C)=O)cc1 (stereo not given),-21.2% (inactive),–
CCOc1ccc(CCN2C(=O)c3cccnc3C2=O)cc1OCC,26.8% (inactive),–
Cc1cc(OCC(=O)Nc2nccs2)c2c(C)c(C)c(=O)oc2c1,1.11% (inactive),–
Cc1cccc(C(=O)NC2CCN(CC(=O)Nc3cccc(Cl)c3)CC2)c1,-7.44% (inactive),–
CCCCn1nnnc1C1(C)CCC(=O)N1Cc1ccc(OC)c(OC)c1 (stereo not given),13.4% (inactive),–
COc1ccccc1N1CCN(C(=O)c2ccc(Cl)c(S(=O)(=O)N3CCCC3)c2)CC1,-0.548% (inactive),–
CN(Cc1c(F)cccc1Cl)C(=O)COC(=O)Cn1cnc2ccccc2c1=O,4.82% (inactive),–
Cn1c(=O)n(Cc2ccco2)c(=N)c2c3c(sc21)CCCC3,-10% (inactive),–
Cc1sc2nc(SCC(N)=O)n(C)c(=O)c2c1C,-9.37% (inactive),–
O=[N+]([O-])c1ccc(CN2CC(N3CCC(c4ccccc4)CC3)CS2(=O)=O)cc1 (stereo not given),-9.12% (inactive),–
COc1cc(OC)cc(C(=O)N[C@H](C(=O)Nc2nc3ccccc3[nH]2)C(C)C)c1,–,1.3 µM (active)
COc1ccc(C2=Nc3ccccc3NC(=O)C2N(C(=O)c2cc3ccccc3[nH]2)c2ccccc2)cc1 (stereo not given),-17.6% (inactive),–
Cc1ccc(-c2nc3c(Cl)cc(C(F)(F)F)cn3c2Cc2cccc(Cl)c2)cc1,10.7% (inactive),–
Cc1nnc(NC(=O)CCCOc2ccccc2)s1,6.19% (inactive),–
FC(F)(F)c1cccc(-c2nc3ccccc3n2C(c2ccccc2)c2nc3ccccc3[nH]2)c1 (stereo not given),-15.5% (inactive),–
CS(=O)(=O)N(CC(O)Cn1c2ccccc2c2ccccc21)c1cccc2ccccc12 (stereo not given),–,20.6 µM (active)

SMILES,"activity, negative = toxicity",Potency
CCCC/C=C/c1cccc2nncn12,0.514% (inactive),–
COc1cc(NC(=O)c2cc(-c3ccc(F)cc3OC(C)C)n[nH]2)cc(OC)c1OC,-47.9% (inactive),–
Cc1cc(=O)oc2cc(OCCC[n+]3ccccc3)ccc12,7.77% (inactive),–
CCN(CC)C(=O)C1=C(C)N(Cc2ccc(F)cc2)C(=O)C(CC(=O)NCc2cccc3ccccc23)C1 (stereo not given),-2.6% (inactive),–
Cc1cccc(C)c1-n1nnnc1C(CCc1ccccc1)N1CCN(C/C=C/c2ccccc2)CC1 (stereo not given),18.2% (inactive),–
COC(=O)[C@@]1(Cc2ccc(F)cc2)[C@H]2c3cc(C(=O)N4CCCC4)n(Cc4ccc(OC(F)(F)F)cc4)c3C[C@H]2CN1C(=O)c1ccccc1,–,23.1 µM (active)
O=C(NCC(O)c1nc2ccccc2[nH]1)c1ccc(Br)cc1 (stereo not given),-0.05% (inactive),–
O=C(NCCOc1ccccc1Cl)C(=O)Nc1ccccc1,-23.8% (inactive),–
COc1cccc(C(=O)Nc2ccc3nc4n(c(=O)c3c2)CCCCC4)c1,-9.88% (inactive),–
COC(=O)c1ccc(NC(=O)c2ccccc2NS(=O)(=O)c2ccccc2)cc1,–,11.2 µM (active)
COc1ccc(NC(=O)C2(C)Cc3c(-c4ccc(C(N)=O)cc4)ccnc3O2)cc1 (stereo not given),-4.38% (inactive),–
C[C@H](NC(=O)[C@@H]1CCCN1C(=O)[C@@H]1CCCN1C(=O)c1ccccc1)c1ccccc1,7.53% (inactive),–
CS(=O)(=O)N1CCCCC1c1cc(C(=O)NCc2ccccc2)no1 (stereo not given),15.4% (inactive),–
O=C(C1CCCO1)N1CCN(C(=O)C23CC4CC(CC(C4)C2)C3)CC1 (stereo not given),14.9% (inactive),–
COc1cc2nc(N3CCCN(C)CC3)nc(NC(C)C)c2cc1OC,-17.8% (inactive),–
Cc1c(C(=O)NCC(c2ccco2)N2CCCC2)oc2ccc(Cl)cc12 (stereo not given),–,23.1 µM (active)
CC(=O)Nc1cccc(-c2ccnc3c2CC(C)(C(=O)NCc2ccccc2)O3)c1 (stereo not given),–,0.651 µM (active)
CC(=O)N1C[C@@H](CO)[C@@H](N(C)C(=O)c2ccco2)C[C@H]1c1ccccc1,-2.1% (inactive),–
CCCCOC(=O)Nc1nccs1,5.67% (inactive),–
O=S(=O)(O)c1nc2ccccc2n1Cc1ccc(Cl)cc1Cl,-15.2% (inactive),–
